Screens: PubChem, National Center for Advancing Translational Sciences (NCATS)
MCF10A rereplic: A quantitative high throughput screen for small molecules that induce DNA re-replication in MCF 10a normal breast cells | Potency, µM (highest dose often 46.1 µM), without a hit: at the top dose activity, positive = re-replication, usual class: activators | MCF 10A DNA re-replication, Hoechst nuclear intensity, 48 h | actives 2.9% (n = 350,000) | AID 624296, 2012; further: % of control where 0% means no effect; nearly all actives have a fitted effect of over 50% in size
A-T KAP1 phos: qHTS Assay for Identifying a Potential Treatment of Ataxia-Telangiectasia; F2112 A-T fibroblasts, KAP-1 phosphorylation AlphaLISA; neocarzinostatin DNA damage 30 min before lysis; Potency, µM (highest dose often 57.5 µM), for inactives: top-dose activation, actives largely listed as activators; actives 0.19% (n = 320,000); AID 485349, 2010; further: % of control where 0% means no effect; nearly all actives have a fitted effect of over 45% in size
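ATM-like activity read as KAP-1 phosphorylation via AlphaLISA donor/acceptor antibody pairs after lysis and 6 hr at 25C. Cells were ATM-null patient fibroblasts (F2112, hTERT), dosed 60 min, then exposed to the DSB inducer NCS for 30 min.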
a7 integrin act: qHTS for Activators of Integrin-Mediated Alleviation for Muscular Dystrophy; alpha7betagal myoblasts, beta-gal FDG fluorescence, 48 h; Potency, µM (highest dose often 38.3 µM), for inactives: at the top dose activation, hits mostly activators; actives 0.064% (n = 350,000);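 further: 100% = response of the positive control SU9516; nearly all actives have a fitted effect of over 60% in size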
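Alpha7betagal+/- myoblasts (passage 13) were plated 16-24 hr, then exposed to compounds (1:260 dilution of DMSO stock) for 48 hours at 37C. After MPER lysis, β-galactosidase reporter activity was read as FDG fluorescence (ex 480/em 540) after 30 minutes.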
Mito fusion act: qHTS Assay for Small Molecule Inhibitors of Mitochondrial Division or Activators of Mitochondrial Fusion; actives 0.23% (n = 320,000); Potency, µM (series often up to 46.1 µM), inactives show at the highest dose growth rescue (activation), hits mostly activators; S. cerevisiae fusion-defective mutant growth rescue, CellTiterGlo 48 h; further: % of control where 0% means no effect; nearly all actives have a fitted effect of over 45% in size
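Temperature-sensitive fusion-defective S. cerevisiae (e.g. fzo1-1, mgm1-5) were grown with compound in YPEG medium (3% ethanol, 3% glycerol) for 48 hours at 37C. Growth rescue was measured as viability by CellTiterGlo luminescence after 10 minutes at ambient.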
SW480 rereplic: A quantitative high throughput screen for small molecules that induce DNA re-replication in SW480 colon adenocarcinoma cells; Potency, µM (top dose mostly 46.1 µM), inactives show at the highest dose re-replication activation, hits mostly activators; actives 1.8% (n = 340,000); SW480 DNA re-replication, Hoechst DNA content imaging, 48 h; AID 624297, 2012; further: % of control where 0% means no effect; nearly all actives have a fitted effect of over 55% in size
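Image-based read-out: total Hoechst fluorescence of nuclei (405 nm excitation, 500-530 nm emission), with hits raising the fraction of high-intensity nuclei. SW480 colon cells incubated 48 hr with compounds at 37 C.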
An asterisk follows results filed as active; [ ] = another dose, or the depositor's remark. Shown are actives, neighbours in structure and some others; about 4.2% of the full set was active somewhere. The call rests on the fitted dose curve; in most records, active means well fitted activation curve with a large enough effect; inconclusive means small, poorly fitted or top-dose-only effect; inactive means no such curve, though single readings can be large or run the other way. Potency means the concentration at half of the fitted maximal effect.

For Cc1cccc(NC(=O)COc2cccc3c2CCNC3=O)c1 the results were a7 integrin act -2.5%.
`C=C1CCC[C@]2(C)C[C@H]3OC(=O)C(CN4CCOCC4)[C@H]3C[C@@H]12` (stereo partly drawn) gave MCF10A rereplic -8.3%, A-T KAP1 phos 1.4%, a7 integrin act -33.6%, Mito fusion act -9.2% and SW480 rereplic inconclusive.
`CC(Oc1ccc(Cl)cc1Cl)C(=O)Nc1ccc2oc(-c3ccncc3)nc2c1` (stereo not drawn) gave MCF10A rereplic 9.2µM*, A-T KAP1 phos 2.3%, a7 integrin act -6.6%, Mito fusion act 4.3% and SW480 rereplic inconclusive.
`COc1ccc(-c2cc3nc(-c4ccccc4)cc(N4CCCC(O)C4)n3n2)cc1` (stereo not drawn) gave MCF10A rereplic 20.6µM*, A-T KAP1 phos 22.7%, a7 integrin act 10.0%, Mito fusion act inconclusive and SW480 rereplic inconclusive.
Cn1c(SCC(=O)NNC(=O)Nc2ccc(Cl)cc2)nnc1-c1ccccc1 was read as MCF10A rereplic 8.2%, A-T KAP1 phos -5.7%, a7 integrin act 19.4%, Mito fusion act -1.4% and SW480 rereplic -1.2%.
Screening CCCC(=O)N1CCN(c2ccc(NC(=O)c3ccc([N+](=O)[O-])o3)cc2Cl)CC1 returned MCF10A rereplic 1.84µM*, A-T KAP1 phos -6.3%, a7 integrin act 0.0%, Mito fusion act -5.8% and SW480 rereplic 16.5%.
`CC1=C(C(=O)Nc2ccccc2F)C(c2cccs2)NC(=S)N1` (stereo not drawn) gave MCF10A rereplic 5.7%, A-T KAP1 phos 4.9%, a7 integrin act 44.9%, Mito fusion act 0.6% and SW480 rereplic -7.9%.
For COc1ccc(/C=C(\C#N)c2nc3ccccc3[nH]2)cc1O the results were MCF10A rereplic inconclusive, A-T KAP1 phos -6.7%, a7 integrin act -25.3%, Mito fusion act 1.3% and SW480 rereplic inconclusive.
Screening CC(C)(C)NC(=O)c1sccc1C(=O)O returned MCF10A rereplic -5.9%, a7 integrin act 29.1%, Mito fusion act -8.6% and SW480 rereplic 0.7%.
Screening Cc1cc(C)n2nc(C(=O)N3CCCC(Nc4ccc(F)c(F)c4)C3)cc2n1 (stereo not drawn) returned MCF10A rereplic 0.1%, A-T KAP1 phos 4.8%, a7 integrin act 26.4%, Mito fusion act 1.6% and SW480 rereplic -7.4%.
`CC(=O)N1CC[n+]2c(-c3ccc(Cl)cc3)csc21` gave MCF10A rereplic 2.5%, A-T KAP1 phos -2.2%, a7 integrin act 0.0%, Mito fusion act inconclusive and SW480 rereplic -3.1%.
Screening COc1ccc(-c2cc(-c3ccc(OC)cc3)c(C#N)c(SC)n2)cc1 returned MCF10A rereplic 20.6µM*, A-T KAP1 phos 3.1%, a7 integrin act 0.0%, Mito fusion act -2.1% and SW480 rereplic 23.3%.
CCOC(=O)c1ccc(NC(=O)c2nc[nH]c2C(=O)N[C@@H](C)CO)cc1 was read as a7 integrin act 9.0%.
Screening CCOc1ccc(C2CC(=O)c3c([nH]c(C(=O)OC)c3C)C2)cc1OC (stereo not drawn) returned MCF10A rereplic 12.8%, a7 integrin act -3.3%, Mito fusion act -1.7% and SW480 rereplic 12.7%.
For Cc1cccc(-c2cc3nc(-c4ccccc4)cc(N4CCC5(CC4)OCCO5)n3n2)c1 the results were MCF10A rereplic 12.0%, A-T KAP1 phos 22.7%, a7 integrin act -4.2%, Mito fusion act inconclusive and SW480 rereplic inconclusive.
`O=C(Nc1nc2ccccc2s1)c1ccc([N+](=O)[O-])o1` gave MCF10A rereplic 20.6µM*, A-T KAP1 phos -6.0%, a7 integrin act -4.5%, Mito fusion act 8.3% and SW480 rereplic 16.4µM*.
CC12CS(=O)(=O)CC1SC(=S)N2Cc1ccccc1 (stereo not drawn) was read as MCF10A rereplic -1.5%, A-T KAP1 phos 6.9%, a7 integrin act -4.8%, Mito fusion act -4.0% and SW480 rereplic -12.7%.
For CCOc1cc(C)c(C(C)C)cc1S(=O)(=O)n1cnc(C)c1 the results were MCF10A rereplic 9.2µM*, A-T KAP1 phos -5.7%, a7 integrin act -9.2%, Mito fusion act inconclusive and SW480 rereplic inconclusive.
For Fc1cccc(Cl)c1CN1CCN(c2nc3ccccc3s2)CC1 the results were MCF10A rereplic 16.4µM*, A-T KAP1 phos 7.4%, a7 integrin act -0.5%, Mito fusion act -24.0% and SW480 rereplic 11.5%.
For CCCCn1c(=O)[nH]c(=O)c2c1nc(-c1ccc3ccccc3c1)n2CC the results were MCF10A rereplic 22.5%, A-T KAP1 phos -3.2%, a7 integrin act 4.1%, Mito fusion act 2.7% and SW480 rereplic -6.1%.
`CCc1nnc(NC(=O)CSc2nnc3c(C)cc4c(C)ccc(C)c4n23)s1` gave MCF10A rereplic 9.2µM*, A-T KAP1 phos -3.1%, a7 integrin act -8.1%, Mito fusion act -9.3% and SW480 rereplic inconclusive.
`CNC(=O)c1c(NC(=O)c2ccc(S(=O)(=O)N3CCCCC3C)cc2)sc2c1CCN(C)C2` (stereo not drawn) gave MCF10A rereplic 20.6µM*, A-T KAP1 phos -3.6%, a7 integrin act 39.4%, Mito fusion act 0.0% and SW480 rereplic inconclusive.
COc1ccc2nc(C)cc(SCC(=O)N/N=C/c3ccc(O)cc3O)c2c1 was read as MCF10A rereplic 6.51µM*, A-T KAP1 phos -9.1%, a7 integrin act -20.5%, Mito fusion act 0.1% and SW480 rereplic inconclusive.
`COc1ccc([C@H]2C[C@@H](O)[C@H](n3cc(COC(=O)c4ccccc4)nn3)CN2C(=O)C2CCCCC2)cc1` gave a7 integrin act -3.6%.
COCCCNc1nnc(Cc2ccc(Cl)cc2)c(=O)[nH]1 was read as MCF10A rereplic 0.517µM*, A-T KAP1 phos 3.5%, a7 integrin act -16.3%, Mito fusion act 1.4% and SW480 rereplic inconclusive.
`COc1cc(/C=C(\NC(C)=O)C(=O)Nc2cccc(O)c2)ccc1OC(C)=O` gave MCF10A rereplic 4.9%, A-T KAP1 phos -5.6%, a7 integrin act -4.1%, Mito fusion act 1.8% and SW480 rereplic -4.1%.
COC(C[C@H]1O[C@H]1C(=O)[C@@H](C)OCc1ccccc1)OC was read as MCF10A rereplic inconclusive, a7 integrin act -29.9% and SW480 rereplic 0.8%.
For CCOc1ccc(NC(=O)c2ccco2)c([N+](=O)[O-])c1 the results were MCF10A rereplic 23.1%, A-T KAP1 phos -4.1%, a7 integrin act 13.4%, Mito fusion act -2.8% and SW480 rereplic inconclusive.
Screening CC(C)(C)C1=CC(=O)C(=O)C(C(C)(C)C)=C1 returned MCF10A rereplic inconclusive, A-T KAP1 phos inconclusive, a7 integrin act -69.4%, Mito fusion act 17.1% and SW480 rereplic 18.4µM*.
For O=C(Nc1ccc(S(=O)(=O)NC2=NCCCCC2)cc1)c1ccc([N+](=O)[O-])s1 the results were MCF10A rereplic inconclusive, A-T KAP1 phos -5.6%, a7 integrin act -46.0%, Mito fusion act -2.1% and SW480 rereplic 13µM*.
